The campaign covered roughly 640,000 compounds. About 9,300 (1.5%) were called active. Only a selection was taken, and actives are over-represented in it overall. Unmarked numbers belong to inactive results. Rule as the data show it: active = inhibition above about 32%; inactive = the rest.

The assay can be described thus: TEAD-YAP interaction inhibition, primary screen, TEAD-YAP interaction inhibitor project, luminescence, HEK-TIYL cells (AID 1259422).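 Also: 0% = median of test compound wells and 100% = reference inhibitor wells.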 Conditions: TEAD-Gal4/YAP UAS-luciferase luminescence, at 9.12 µM, active compounds read high.
For `O=C(Nc1cccnc1Cl)c1cc2nc3c(c(C(F)(F)F)n2n1)CCc1ccccc1-3`, the inhibition (commonly the drop in the measured response relative to a control, in per cent) is 5.92%.

For `CCN1/C(=c2/s/c(=C3/C(=O)N(c4ccccc4)NC3=Nc3ccccc3)n(CC)c2=O)Sc2ccc(OC)cc21`, the inhibition is 5.23%.

`O=C(Nc1ccc2c(c1)OCCO2)C(=O)Nc1ccc2nc3n(c(=O)c2c1)CCCCC3`: the inhibition was -4.8%.

For the molecule `COc1ccc(/C(C)=N/Nc2nc3ccccc3[nH]2)cc1`, the inhibition is -5.09%.

Consider `CCC(=O)Nc1ccc(C2=NNC(=NC)SC2)cc1`, for which the inhibition is -4.44%.

For `O=C(COc1ccccc1)N1CCN(c2ccccc2F)CC1`, the inhibition was 0.47%.

`CCOC(=O)c1c(NC(=O)C(C)Sc2nnc(CNC(=O)c3ccc(Cl)cc3Cl)n2C)sc2c1CCCC2` (stereo unspecified): the inhibition is 5.37%.

For the molecule `Cc1cc(C(=O)COC(=O)C2CC2)c(C)n1-c1ccc(F)cc1`, the inhibition is 39% (active).

In the case of `O=C(Nc1cccc2ccccc12)c1nc2c(nnn2Cc2ccc(F)cc2)c(=O)[nH]1`, the inhibition is -2.87%.

Regarding `CONC(=O)c1ccc(C(=O)c2cc(OC)ccc2OC)cc1`, the inhibition is 35.8% (active).

As to `Cn1c2c(c(=O)n(C)c1=O)C(c1ccc(F)cc1)C1=C(COC1=O)N2` (stereo unspecified), the inhibition was 13.2%.

In the case of `COC(=O)C1=C(C)N(CC2CCCO2)C(=O)/C1=C\c1cc(C)n(-c2cccc(C)c2)c1C` (stereo unspecified), the inhibition is 0.89%.

Turning to `CN(CC(=O)N1CCOCC1)c1ncnc2scc(-c3ccc(F)cc3)c12`, the inhibition is 2.08%.

In the case of `OC(CN1CCN(c2ccccc2F)CC1)Cn1nnnc1-c1ccccc1` (stereo unspecified), the inhibition is 2.32%.

On to `Cc1sc2nc3n(c(=O)c2c1C)N=C(c1cccs1)CS3`, for which the inhibition is 50.3% (active).

On to `Cc1ccc(/C=C2/SC(=O)N(CCC(=O)O)C2=O)cc1`, for which the inhibition is 19.7%.

Take `O=c1cc(Nc2ccc(Br)cc2)c2ccccc2o1`: the inhibition was 0.69%.

For `NC1=NC(=O)/C(=C\c2ccc3c(c2)OCO3)S1`, the inhibition was 46.8% (active).

Consider `CCC(C)NC(=O)c1ccc(N2CCC3(CC2)OCCO3)c([N+](=O)[O-])c1` (stereo unspecified), for which the inhibition was -13.8%.

Consider `COc1ccccc1CN(Cc1cc2cccc(C)c2n2nnnc12)C(=O)C1CC1`, for which the inhibition was 6.49%.

Consider `COc1ccc(-n2nnnc2-c2nc3ccccc3s2)cc1`, for which the inhibition is 74.2% (active).

On to `CCOc1cc(C#N)ccc1OCC(=O)Nc1ccc(C)cc1C`, for which the inhibition is 15.8%.

On to `COC(=O)c1ccc(NC(=O)c2ccc(C)o2)cc1`, for which the inhibition is -47%.

As to `CCOc1ccc(-c2nc(-c3cccc([N+](=O)[O-])c3)no2)cc1`, the inhibition is -19.3%.

Take `COc1cccc(/C=C(\C#N)c2nn(CCO)c(N)c2C#N)c1OCc1ccc(Cl)cc1Cl`: the inhibition was 2.5%.

Consider `Cc1ccc(Nc2nc(-c3cccs3)cs2)cc1`, for which the inhibition was 64.2% (active).

Consider `COc1ccc(Nc2ncc(-c3cccc(NC(C)=O)c3)n3ccnc23)cc1`, for which the inhibition is -67.3%.

On to `CCN1CCN(C2=C(Cl)C(=O)N(c3cccc(C(=O)OC)c3)C2=O)CC1`, for which the inhibition is 23.4%.

With `O=C(CC(O)(C(F)(F)F)C(F)(F)F)Nc1ccc(Cl)c(Cl)c1`, the inhibition was 58.9% (active).

Take `COc1ccc(/C=C2/C(=N)N3C(=NC2=O)SN=C3S(=O)(=O)C(C)C)cc1OC`: the inhibition is -1.31%.

For the molecule `CCOC(=O)c1cnn(-c2nc3ccccc3s2)c1CNC(C)c1ccco1` (stereo unspecified), the inhibition was -20.8%.

In the case of `Cc1cc(C(=O)N(Cc2ccccc2)C(C)C2CC2)c(Cl)cc1Cl` (stereo unspecified), the inhibition is -10.9%.

`O=C(c1cc(-c2cccs2)on1)N1CCCC1`: the inhibition is -49.2%.

For the molecule `Cc1c(Cl)cccc1NC(=O)c1sc2nc3c(cc2c1N)C(=O)CCC3`, the inhibition was 41.4% (active).

As for `O=C(CSc1nc(=O)[nH]c2c1CCC2)N1CCCCCC1`, the inhibition is 1.26%.

On to `CC1CCc2sc(NC(=O)c3ccccc3F)c(C#N)c2C1` (stereo unspecified), for which the inhibition was -31.8%.

`COC(=O)c1ccccc1NC(=O)C(=O)Nc1ccccc1C(=O)OC`: the inhibition is -3.84%.

As to `CC(C)OCCCNc1c(-c2ccc(C(C)C)cc2)c(=O)c1=O`, the inhibition is 42.2% (active).

As for `COCCNC(=O)c1ccc2c(c1)ncn2-c1ccc(C)c(Cl)c1`, the inhibition is -17.5%.

Consider `CCN(CC)c1ccc2cc(-c3nnc(Nc4cc(Cl)ccc4OC)s3)c(=O)oc2c1`, for which the inhibition is 5.73%.

Take `COc1ccc(OC)c(NC(=O)CN2CCC(n3c(C)nc4cc(F)ccc43)CC2)c1`: the inhibition is -30.9%.

In the case of `COc1ccc(CCNC(=O)CSc2cn(C)c3ccccc23)cc1OC`, the inhibition was -1.21%.

On to `CC(=O)Nc1ccc2nc(NC(=O)c3ccc(S(=O)(=O)N4CCCCC4)cc3)sc2c1`, for which the inhibition was 1.92%.

For `c1cc(N2CCOCC2)n2ncc(-c3ccc4[nH]ccc4c3)c2n1`, the inhibition was 96.6% (active).

Take `Cc1cc(C)nc(N2CCN(S(=O)(=O)c3ccc(C)c(Cl)c3)CC2)n1`: the inhibition is 1.94%.

Regarding `COc1cccc(CN2CCN(Cc3cn[nH]c3-c3cccc(F)c3)CC2CCO)c1` (stereo unspecified), the inhibition was 6.95%.

Take `COc1ccc2c(c1OC)C(=O)N(c1ccc(O)cc1)C2`: the inhibition was 67.1% (active).

As for `CC(=O)N1CCc2cc(S(=O)(=O)NCCC(=O)O)ccc21`, the inhibition was 0.75%.

Take `COc1cc(C2Nc3ccc(C(=O)c4ccccc4)cc3NC3=C2C(=O)CCC3)cc(OC)c1OC` (stereo unspecified): the inhibition was 59.8% (active).

As to `O=C(Cc1cccc2ccccc12)Nc1ccccc1-c1nc2ccccc2s1`, the inhibition is 4.57%.

Consider `O=C(Nc1ccc2ccccc2c1)c1ccc2c(c1)C(=O)N(N1C(=O)c3ccccc3C1=O)C2=O`, for which the inhibition was 2.19%.

Consider `CCN1C(=O)/C(=c2\sc3nc(-c4ccccc4)nn3c2=O)c2ccccc21`, for which the inhibition was -17.8%.

As for `CSC1=C(C#N)C(c2ccccc2[N+](=O)[O-])C2=C(CC(C)(C)CC2=O)N1` (stereo unspecified), the inhibition is 15.7%.

As to `c1ccc(-n2cnc3c(NCc4nc5ccccc5[nH]4)nc(Nc4nccc5ccccc45)nc32)cc1`, the inhibition was 7.74%.

Take `COCCn1nnnc1CN(Cc1ccco1)CC1CCCO1` (stereo unspecified): the inhibition was -5.83%.

In the case of `CCc1ccccc1NC(=O)NCCNc1cc(-n2nc(C)cc2C)nc(C)n1`, the inhibition is -1.06%.

Consider `C=CCN1C(=O)S/C(=C/c2ccccc2F)C1=O`, for which the inhibition is -54.7%.

`Fc1cc(-c2nc(Nc3ccc(CN4CCOCC4)cc3)ncc2F)cc(N2CCOCC2)c1`: the inhibition is 74.6% (active).

On to `Cc1cc(Nc2ccc(N3CCOCC3)cc2)nc(NCc2ccc3c(c2)OCO3)n1`, for which the inhibition is 38.4% (active).

Regarding `COc1cccc(-c2cnn3c(N4CCC(O)CC4)ccnc23)c1`, the inhibition is 21.5%.

`CCN(C(=O)COc1ccc(Cl)cc1)c1nnc(-c2cccnc2)s1`: the inhibition was -11.5%.

Values taken from PubChem BioAssay AID1259422 (The Scripps Research Institute Molecular Screening Center, 2018).
